Reference: PubChem BioAssay (NCI)
This is part of a sample that, as a whole, favours compounds with a hit. Of some 83,000 tested, about 20% had one in any assay.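 Treatment: one concentration, 48 hours, 96-well format. Scoring: percent growth, with anything below 10 considered active.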 Activity calls are given as the source filed them.

What was measured:
Assay in all cases: NCI-60 one-dose screen, 48 h (100 = growth as untreated, 0 = no growth, -100 = all killed)
Conditions in all cases: 10 µM unless noted
DU-145 prostate = tested on: DU-145 prostate
K-562 leukemia = tested on: K-562 leukemia
MALME-3M melanoma = tested on: MALME-3M melanoma
MDA-MB-231 breast = tested on: MDA-MB-231 breast
RXF 393 renal = tested on: RXF 393 renal
SF-268 CNS = tested on: SF-268 CNS
SF-295 CNS = tested on: SF-295 CNS
SF-539 CNS = tested on: SF-539 CNS
UACC-257 melanoma = tested on: UACC-257 melanoma
M14 melanoma = tested on: M14 melanoma

Measured: growth

N#CC[C@H](C1CCCC1)n1cc(-c2ncnc3[nH]ccc23)cn1
inactive: DU-145 prostate 62.8% | K-562 leukemia 70.4% | MALME-3M melanoma 97% | MDA-MB-231 breast 60.4% | RXF 393 renal 15.9% | SF-268 CNS 59.8% | SF-295 CNS 76.6% | SF-539 CNS 67.4% | UACC-257 melanoma 78.9% | M14 melanoma 77.9%

Cn1ncc(Cl)c1-c1cc(C(=O)N[C@H](CN)Cc2cccc(F)c2)sc1Cl
inactive: DU-145 prostate 44.4% | SF-268 CNS 27%
active: K-562 leukemia -21.1% | MALME-3M melanoma -73.8% | MDA-MB-231 breast -9.49% | RXF 393 renal -36.5% | SF-295 CNS -12.5% | SF-539 CNS -31.5% | UACC-257 melanoma -87.7% | M14 melanoma -54.8%

CN1CCC(CNc2ccc3ncc(-c4cccc(OC(F)(F)F)c4)n3n2)CC1
active: K-562 leukemia -47.3% | MALME-3M melanoma -90.2% | MDA-MB-231 breast -80.3% | RXF 393 renal -70.7% | SF-268 CNS -33.1% | SF-295 CNS -71.2% | SF-539 CNS -91.4% | UACC-257 melanoma -87.4% | M14 melanoma -73.3%
inactive: DU-145 prostate 22.5%

CC(C)NC[C@@H](C(=O)N1CCN(c2ncnc3c2[C@H](C)C[C@H]3O)CC1)c1ccc(Cl)cc1
inactive: DU-145 prostate 67.8% | K-562 leukemia 64.7% | MALME-3M melanoma 60.1% | MDA-MB-231 breast 87.6% | SF-268 CNS 57.7% | SF-295 CNS 19.9% | UACC-257 melanoma 42.8% | M14 melanoma 69.9%
active: RXF 393 renal -24.8% | SF-539 CNS 2.83%

Cc1nc(-c2cn3c(n2)-c2ccc(-c4cnn(C(C)(C)C(N)=O)c4)cc2OCC3)n(C(C)C)n1
inactive: DU-145 prostate 28.7% | K-562 leukemia 51% | MALME-3M melanoma 11.1% | MDA-MB-231 breast 31.8% | SF-268 CNS 33.1% | UACC-257 melanoma 20.2% | M14 melanoma 40.5%
active: RXF 393 renal -28.1% | SF-295 CNS 3.66% | SF-539 CNS -19.5%

CN1CCN(CCOc2cc(OC3CCOCC3)c3c(Nc4c(Cl)ccc5c4OCO5)ncnc3c2)CC1
active: K-562 leukemia 5.29%
inactive: DU-145 prostate 43.8% | MALME-3M melanoma 98.3% | MDA-MB-231 breast 61.3% | RXF 393 renal 31.6% | SF-268 CNS 61.4% | SF-295 CNS 77.8% | SF-539 CNS 60% | UACC-257 melanoma 82.7% | M14 melanoma 79.4%

Cn1cc(-c2[nH]c3cc(NC(=O)[C@H](N)C4CCCCC4)cc4c3c2C=NNC4=O)cn1
inactive: DU-145 prostate 30.5% | SF-295 CNS 16.8% | UACC-257 melanoma 21.1%
active: K-562 leukemia -59.6% | MALME-3M melanoma -56.2% | MDA-MB-231 breast -67.7% | RXF 393 renal -85.1% | SF-268 CNS -23.4% | SF-539 CNS -84.8% | M14 melanoma -17.6%

COC(=O)Nc1nc2ccc(C(=O)c3ccc(N(C)C4COC4)cc3)cc2[nH]1
inactive: DU-145 prostate 12.7% | MALME-3M melanoma 53.8% | MDA-MB-231 breast 37.8% | RXF 393 renal 22.1% | SF-268 CNS 41.5% | SF-295 CNS 13.3% | UACC-257 melanoma 44.4%
active: K-562 leukemia 7.83% | SF-539 CNS -7% | M14 melanoma 3.69%

CCOC(=O)c1sc(NC(=O)COc2ccc(/C=C3\Cc4ccc(Cl)cc4C3=O)cc2)nc1C
inactive: DU-145 prostate 117% | K-562 leukemia 102% | MALME-3M melanoma 110% | MDA-MB-231 breast 90.6% | RXF 393 renal 116% | SF-268 CNS 114% | SF-295 CNS 127% | SF-539 CNS 86.9% | UACC-257 melanoma 112% | M14 melanoma 107%

C=CC(=O)N1CCC[C@@H](n2nc(-c3ccc(Oc4ccccc4)cc3)c3c(N)ncnc32)C1
active: K-562 leukemia 8.51%
inactive: DU-145 prostate 47.9% | MALME-3M melanoma 86.8% | MDA-MB-231 breast 56.4% | RXF 393 renal 11% | SF-268 CNS 42% | SF-295 CNS 60.7% | SF-539 CNS 32.9% | UACC-257 melanoma 26.4% | M14 melanoma 41.9%

O=C1C=CC2(NN=C(c3ccccc3)N2c2cccc(Cl)c2)C(Cl)=C1 (stereo not given)
inactive: DU-145 prostate 103% | K-562 leukemia 28.6% | MALME-3M melanoma 107% | MDA-MB-231 breast 61.6% | RXF 393 renal 92.4% | SF-268 CNS 74.9% | SF-295 CNS 76.7% | SF-539 CNS 96.8% | UACC-257 melanoma 78.4% | M14 melanoma 84.7%

CN(C)CCOC(=O)Nc1nc2ccc(Sc3ccccc3)cc2[nH]1
active: SF-539 CNS -0.508% | M14 melanoma 0.259%
inactive: DU-145 prostate 27.2% | K-562 leukemia 15.7% | MALME-3M melanoma 49.2% | MDA-MB-231 breast 47.8% | RXF 393 renal 14.1% | SF-268 CNS 51% | SF-295 CNS 24.9% | UACC-257 melanoma 49.1%

Cc1cc(-c2cc(OC(=O)c3ccccc3)ccc2Cl)cc2nnc(Nc3ccc(OCCN4CCCC4)cc3)nc12
inactive: DU-145 prostate 83.2% | MALME-3M melanoma 79.2% | MDA-MB-231 breast 70.6% | RXF 393 renal 59.3% | SF-268 CNS 92.8% | SF-295 CNS 92.7% | SF-539 CNS 87.1% | UACC-257 melanoma 52.1%
active: K-562 leukemia -21.5% | M14 melanoma -8.09%

CC(C)Nc1cc(-c2c[nH]c(C(=O)N[C@H](CO)c3cccc(Cl)c3)c2)c(Cl)cn1
active: MALME-3M melanoma 9.08% | RXF 393 renal 2.5% | UACC-257 melanoma -9.52% | M14 melanoma 3.28%
inactive: DU-145 prostate 57.4% | K-562 leukemia 19.8% | MDA-MB-231 breast 20.1% | SF-268 CNS 59.6% | SF-295 CNS 45.6% | SF-539 CNS 45.2%

N#CCNC(=O)c1ccc(-c2ccnc(Nc3ccc(N4CCOCC4)cc3)n2)cc1
active: RXF 393 renal -62.8% | SF-539 CNS -9.39%
inactive: DU-145 prostate 18.6% | K-562 leukemia 26.9% | MALME-3M melanoma 33.2% | MDA-MB-231 breast 19.8% | SF-268 CNS 22.1% | SF-295 CNS 49.5% | UACC-257 melanoma 31.1% | M14 melanoma 44%

CC/C=C\C[C@H]1C/C=C2/C(=O)C=C[C@@H]2C/C=C\CCCC(=O)O1
active: DU-145 prostate -10.9% | K-562 leukemia 1.56% | MALME-3M melanoma -15.3% | MDA-MB-231 breast 1.26% | RXF 393 renal -57.1% | SF-268 CNS -0.852% | SF-295 CNS -19.8% | SF-539 CNS 5.18% | UACC-257 melanoma -12.7% | M14 melanoma -17.4%

N[C@@H]1CCCN(c2c(/C=C3\SC(=O)NC3=O)cccc2-c2ccccc2)C1
active: SF-295 CNS 5.44% | SF-539 CNS -24.7%
inactive: DU-145 prostate 70.4% | K-562 leukemia 33.1% | MALME-3M melanoma 55.6% | MDA-MB-231 breast 55.8% | RXF 393 renal 54.6% | SF-268 CNS 43% | UACC-257 melanoma 44.7% | M14 melanoma 54.3%

C[C@@H]1COC(Nc2ccc3ncnc(Nc4ccc(OCc5nccs5)c(Cl)c4)c3c2)=N1
inactive: DU-145 prostate 36.1% | K-562 leukemia 22.6% | MALME-3M melanoma 38% | MDA-MB-231 breast 42.8% | RXF 393 renal 49.1% | SF-268 CNS 46.5% | SF-295 CNS 18.9% | SF-539 CNS 65.5% | UACC-257 melanoma 48.3% | M14 melanoma 19.5%

COc1cc(N2CCC(N3CCN(C)CC3)CC2)ccc1Nc1ncnc(Nc2ccccc2S(=O)(=O)C(C)C)n1
inactive: DU-145 prostate 100% | K-562 leukemia 94% | MALME-3M melanoma 106% | MDA-MB-231 breast 95.9% | RXF 393 renal 133% | SF-268 CNS 100% | SF-295 CNS 104% | SF-539 CNS 100% | UACC-257 melanoma 108% | M14 melanoma 93.3%

Cc1nn(-c2ccccc2)c2c1N=c1s/c(=C\c3cn(-c4ccccc4)nc3-c3ccc(Cl)cc3)c(=O)n1C(C)N2 (stereo not given)
inactive: DU-145 prostate 59.7% | K-562 leukemia 119% | MALME-3M melanoma 124% | MDA-MB-231 breast 78.5% | RXF 393 renal 114% | SF-268 CNS 91% | SF-295 CNS 116% | SF-539 CNS 85.6% | UACC-257 melanoma 111% | M14 melanoma 107%

COCC(=O)NC/C=C/c1ccc2ncnc(Nc3ccc(Oc4ccc(C)nc4)c(C)c3)c2c1
active: MALME-3M melanoma 4.79%
inactive: DU-145 prostate 30.7% | K-562 leukemia 47.9% | MDA-MB-231 breast 42.7% | RXF 393 renal 45.4% | SF-268 CNS 52.3% | SF-295 CNS 62.4% | SF-539 CNS 48% | UACC-257 melanoma 24.6% | M14 melanoma 13.1%

O=C1OCC2=C1C(c1cccc(F)c1)c1cc3c(cc1N2CCO)OCCO3 (stereo not given)
inactive: DU-145 prostate 14.3% | MALME-3M melanoma 46.2% | MDA-MB-231 breast 24.8% | SF-268 CNS 34.5% | UACC-257 melanoma 89%
active: K-562 leukemia 8.66% | RXF 393 renal 4.45% | SF-295 CNS -15.9% | SF-539 CNS -31.7% | M14 melanoma -9.63%

CSc1nc2ncncc2[nH]1
inactive: DU-145 prostate 112% | K-562 leukemia 93.9% | MALME-3M melanoma 111% | MDA-MB-231 breast 99.3% | RXF 393 renal 45.4% | SF-268 CNS 105% | SF-295 CNS 81% | SF-539 CNS 89.6% | UACC-257 melanoma 114% | M14 melanoma 90.7%

CN(C)C1CCN(C(=O)c2ccc(NC(=O)Nc3ccc(-c4nc(N5CCOCC5)nc(N5CCOCC5)n4)cc3)cc2)CC1
active: DU-145 prostate 2.99% [2.5 µM] | MALME-3M melanoma -34.1% [2.5 µM] | RXF 393 renal -40.4% [2.5 µM] | SF-295 CNS -31.1% [2.5 µM] | SF-539 CNS -53% [2.5 µM] | UACC-257 melanoma -40% [2.5 µM] | M14 melanoma 7.46% [2.5 µM]
inactive: K-562 leukemia 14.4% [2.5 µM] | MDA-MB-231 breast 17.2% [2.5 µM] | SF-268 CNS 10.6% [2.5 µM]

O=S1(=O)OC(c2cc(Cl)c(O)c(Br)c2)(c2cc(Cl)c(O)c(Br)c2)c2ccccc21
inactive: DU-145 prostate 114% | K-562 leukemia 109% | MALME-3M melanoma 115% | MDA-MB-231 breast 94.8% | RXF 393 renal 109% | SF-268 CNS 106% | SF-295 CNS 127% | SF-539 CNS 94.6% | UACC-257 melanoma 95.4% | M14 melanoma 99.4%

O=C(NC1CCNCC1)c1[nH]ncc1NC(=O)c1c(Cl)cccc1Cl
active: K-562 leukemia 5.78% | MALME-3M melanoma -38.8% | MDA-MB-231 breast 1.88% | RXF 393 renal -50% | SF-268 CNS 9.79% | SF-295 CNS 8.53% | SF-539 CNS -41.9% | UACC-257 melanoma -6.15% | M14 melanoma 9.93%
inactive: DU-145 prostate 12.3%
